This is a sample that favours compounds with a hit; in the whole collection about 8.8% have one here.
HTT aggregate: qHTS Multiplex Assay to Identify Dual Action Probes in a Cell Model of Huntington: Aggregate Formation (GFP); 1.1% of 220,000 active; AID 1688, 2009; PC12 HttQ103-GFP aggregates, Acumen cytometry, 40 h; Potency, µM (highest dose often 46.1 µM), inactives show top-dose activity change, negative = inhibition, most hits filed as inhibitors; note: % is set by controls: 0 for no effect and ±100 for the full control effect; nearly all actives have a fitted effect of over 60% in size
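Steps: seed 1500 PC12 HTTQ103-GFP cells/well; add tebufenozide, 100 nM final; add compound titration; add ATPLite reagent; quantify GFP aggregates by laser scanning cytometry.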
HPGD inh: qHTS Assay for Inhibitors of HPGD (15-Hydroxyprostaglandin Dehydrogenase); Potency, µM, without a hit: at the top dose activity change, negative = inhibition, hits mostly inhibitors; 4.3% of 150,000 active; purified HPGD, NADH fluorescence kinetic, PGE2 substrate; active = well fitted inhibition curve with a large enough effect, not every such curve was filed as active; inconclusive = small, poorly fitted or top-dose-only effect, or another doubt; inactive = no such curve, though single readings can be large or run the other way; note: % is set by controls: 0 for no effect and ±100 for the full control effect
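NADH formation kinetics: reaction with 30 uM PGE2 and 1 mM NAD+ (final), 20 nM enzyme, Tris-HCl pH 8 with Tween 20, after 15 min compound preincubation at room temperature. Fluorescence change, last versus first of five reads.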
LMNA splice mod: qHTS Assay for Modulators of Lamin A Splicing | AID 1487, 2009 | Potency, µM (highest dose often 46.1 µM), without a hit: top-dose ratio change, negative = inhibition, hits mostly inhibitors | HeLa LMNA splicing GFP/RFP minigene ratio, 48 h | 0.01% of 200,000 active; active = well fitted inhibition curve with a large enough effect in the signal ratio, with a control signal flat, not every such curve was filed as active; inconclusive = small, poorly fitted or top-dose-only effect, or effect the other way, or a change in a side signal; the % refers to the signal ratio; note: % is set by controls: 0 for no effect and ±100 for the full control effect
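S3 HeLa stable clones carrying a lamin A-EGFP splicing minigene plus DsRed2 were seeded at 600 cells/well in Opti-MEM with 2% FBS, pin-dosed and incubated 48 h at 37°C. Acumen cytometry (488 nm) gave the GFP/RFP total-intensity ratio.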
HTT ATP protect: qHTS Multiplex Assay to Identify Dual Action Probes in a Cell Model of Huntington: Cytoprotection (ATP); Potency, µM (top dose mostly 56.4 µM), for the others: cytoprotection (ATP increase), usual class: activators; 0.14% of 230,000 active; PC12 HTT-Q103 induced, cytoprotection, ATP luminescence, 40 h; AID 1471, 2008; note: % of control where 0% means no effect; nearly all actives have a fitted effect of over 45% in size
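ATP quantification (ATPlite) reports survival of PC12 cells in which tebufenozide, 100 nM final, switches on Htt exon 1 with 103 glutamines linked to GFP; compounds are titrated.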
ALDH1A1 inh: qHTS Assay for Inhibitors of Aldehyde Dehydrogenase 1 (ALDH1A1). Aldehyde dehydrogenase 1A1 (Homo sapiens), P00352. Purified ALDH1A1, NADH fluorescence, propionaldehyde substrate. Potency, µM (series often up to 75.3 µM), inactives show top-dose activity, negative = inhibition, usual class: inhibitors. 7.3% of 220,000 active. AID 1030, 2008; active = well fitted inhibition curve with a large enough effect, not every such curve was filed as active; inconclusive = small, poorly fitted or top-dose-only effect, or another doubt; inactive = no such curve, though single readings can be large or run the other way;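 note: plate controls were no enzyme wells and a reference inhibitor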
Target sequence (P00352 whole entry, looked up): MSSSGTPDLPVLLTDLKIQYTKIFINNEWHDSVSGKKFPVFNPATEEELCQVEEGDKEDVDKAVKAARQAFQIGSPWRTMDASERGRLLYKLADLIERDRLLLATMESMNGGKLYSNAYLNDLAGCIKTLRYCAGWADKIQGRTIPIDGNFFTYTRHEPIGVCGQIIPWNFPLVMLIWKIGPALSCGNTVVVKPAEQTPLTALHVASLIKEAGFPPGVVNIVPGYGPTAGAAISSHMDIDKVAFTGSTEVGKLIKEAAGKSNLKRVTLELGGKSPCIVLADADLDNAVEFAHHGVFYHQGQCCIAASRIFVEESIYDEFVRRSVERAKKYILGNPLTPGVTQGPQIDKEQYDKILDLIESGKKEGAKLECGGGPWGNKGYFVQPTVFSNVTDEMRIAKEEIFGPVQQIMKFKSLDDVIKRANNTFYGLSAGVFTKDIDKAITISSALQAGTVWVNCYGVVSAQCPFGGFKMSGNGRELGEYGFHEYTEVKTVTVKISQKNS
Active calls of the source: *; ? = inconclusive; / = no result given; [ ] = remark or other dose. Unless noted, calls come from the whole dose curve; as a rule, active = well fitted curve in the direction sought with a large enough effect; inconclusive = small, poorly fitted or top-dose-only effect, or another doubt; inactive = no such curve, though single readings can be large; an effect the other way counts as inactive or inconclusive. Potency is the fitted concentration of half-maximal effect.

SMILES	HTT aggregate	HPGD inh	LMNA splice mod	HTT ATP protect	ALDH1A1 inh
COC(=O)[C@@H]1CCCN1Cc1nc(Cc2ccccc2F)no1	12%[9.22 µM]	/	/	-4%[10 µM]	?
CC(C)=CCc1c2c(c3occ(-c4ccc(O)cc4)c(=O)c3c1O)C=CC(C)(C)O2	?	-4%	?	-287%	25µM*
O=C(c1ccc(-n2c(SCc3cccc(F)c3)nc3ccccc3c2=O)cc1)N1CCOCC1	2%	-13%	0%	-3%[10 µM]	0.32µM*
COC(=O)c1ccc(CSc2nnc(NCc3ccccc3)s2)o1	-2%	14µM*	1%	-14%[10 µM]	-14%
Clc1ccccc1Cn1nnc2c(Nc3ccccc3)ncnc21	?	-23%	?	-26%	25µM*
CCN1C(=O)c2cccc3c(NS(=O)(=O)c4ccc(NC(C)=O)cc4)ccc1c23	-23%	-11%	?	-9%[10 µM]	?
Cn1cnnc1SCc1ccccc1	-7%	-5%	13%	11%	5%
CCC(C)Nc1ncnc2c1cnn2Cc1ccc(Cl)cc1 (stereo unspecified)	25µM*	-24%	?	-41%	3%
CC1CCN(C(=O)C2CCC(C)(C(=O)O)C2(C)C)CC1 (stereo unspecified)	4%	-3%	8%	-2%[10 µM]	2%
CCN(c1ccccc1)S(=O)(=O)c1c(-c2ccc(C)cc2)csc1C(=O)OC	/	/	-20%[46 µM]	/	/
COC(=O)N1CCC2(CC1)CN(c1ccccc1)C2	/	-3%	/	-9%	-2%
O=C(c1ccccc1F)c1cc2c(cc1[N+](=O)[O-])OCCO2	-15%[9.22 µM]	/	16%[46 µM]	-43%	11µM*
S=C(NN=C(C1CC1)C1CC1)Nc1ccccc1	4%	-8%	-10%	-29%[10 µM]	25µM*
CCOc1ccccc1CNC(=O)CN1C(=O)CCn2nc(-c3cn(C)c4ccccc34)cc21	/	/	0%[46 µM]	/	/
CCn1ccc2cc(S(=O)(=O)N3CCCN(C(=O)Nc4ccc(C)cc4)CC3)ccc21	/	/	0%[46 µM]	/	/
O=[N+]([O-])c1ccc(S(=O)(=O)Cc2ccccc2)c2nonc12	/	3.2µM*	/	7%[10 µM]	1.8µM*
Cc1ccc(CCC(=O)Nc2ccc(S(N)(=O)=O)cc2)o1	5%	-25%	5%	-9%	14µM*
CCOc1ccc(NC(=S)NNC(=S)Nc2cccc(C(F)(F)F)c2)cc1	-7%[9.22 µM]	/	/	-4%[10 µM]	1.3µM*
Cc1cccc(C)c1NC(=O)COC(=O)Cc1ccsc1	20µM*	0%	-1%	33%[10 µM]	11%
CCCS(=O)(=O)N1CC(=O)N(c2cccc(Cl)c2C)C(C)(C(=O)NC2CCCC2)C1 (stereo unspecified)	/	/	14%[46 µM]	/	/
O=C(O)C1CC(=O)N(c2ccc(OCc3ccccc3Cl)cc2)C1 (stereo unspecified)	1%	-11%	-12%	-11%	-4%
O=C1N(Cc2ccccc2F)c2ccccc2C12OCCCO2	13%	-6%	11%	-1%	22µM*
O=C(NCc1ccccc1)c1cccc(NS(=O)(=O)c2cccc3cccnc23)c1	27%	-2%	-5%	-13%[10 µM]	0.5µM*
Cc1nn2c([nH]c(=O)c3ccccc32)c1C=O	12%	16µM*	16%	-9%	-1%
COc1cccc(NC(=O)C2CCCN(S(=O)(=O)c3cn(C(C)C)cn3)C2)c1 (stereo unspecified)	/	/	21%[46 µM]	/	/
SMILES	HTT aggregate	HPGD inh	LMNA splice mod	HTT ATP protect	ALDH1A1 inh
COC(=O)c1ccc2nc(NC(=O)C3CCCCC3)sc2c1	-2%[9.22 µM]	/	?	13%[10 µM]	25µM*
CCOC(=O)Nc1sc(=S)n(C)c1C	-18%	25µM*	-2%	12%[10 µM]	19µM*
CCc1ccc(C2=NN(CCC(=O)NC(C)CCc3ccccc3)C(=O)CC2)cc1 (stereo unspecified)	-23%	/	/	-44%	-11%
Cn1cccc1C(=O)N1CCC2(CCCN(Cc3ccccc3)C2)CC1	/	-9%	/	-41%	-11%
O=C(N/N=C\c1ccc(Oc2ccccc2)cc1)c1csnn1	-28%	/	8%[46 µM]	-21%	9%
COCCCNC(=O)Cn1c(=O)nc(-c2ccccc2)c2ccccc21	/	/	0%[46 µM]	/	/
Cc1ccc(C)c2[nH]c(=O)c(CN(Cc3ccco3)C(=S)NCC3CCCO3)cc12 (stereo unspecified)	18%[9.22 µM]	/	-10%[46 µM]	13%[10 µM]	20µM*
O=C(Nc1ccc2c(c1)OCO2)c1ccc(Cl)s1	-6%	16µM*	-5%	-58%	?
Cc1ccc(/C=N/N2CCN(Cc3ccccc3)CC2)o1	1%	-8%	-2%	-12%	?
O=C(Nc1ccc(-c2cn3ccsc3n2)cc1)C1CCCC1	5%	14µM*	5%	-47%	-10%
CCc1ccccc1N1C(=O)N(CC(=O)c2ccc(Cl)cc2)c2ccccc2S1(=O)=O	/	/	5%[46 µM]	/	/
Cc1cc(Nc2c(C)n(C)n(-c3ccccc3)c2=O)n2c(nc3ccccc32)c1C#N	-10%	-15%	6%	-27%	?
COC(=O)c1c(-c2ccccc2Cl)noc1/C=C/N(C)C	-6%	/	23%[46 µM]	-22%	1.3µM*
CCN(CC)c1ccc(/C=N/Nc2cccc(C)c2)c(O)c1	-5%	22µM*	8%	41%[10 µM]	10µM*
COC(=O)c1sc2cccc(F)c2c1S(=O)(=O)Nc1ccc(N(C)C)cc1	/	/	-13%[46 µM]	/	/
CCCC(C)c1nnc(NC(=O)CS(=O)(=O)Cc2ccccc2)s1 (stereo unspecified)	0%	13µM*	-3%	1%	25µM*
COc1ccc2c(C)cc(SCC(=O)Nc3nsc(-c4ccc(C)cc4)n3)nc2c1	-31%	-20%	3%	/	-12%
Cc1noc(C)c1COc1cccc(C(=O)OC(C)C(=O)Nc2c(C)n(C)n(-c3ccccc3)c2=O)c1 (stereo unspecified)	0%	/	/	-32%	?
CCSc1nc2cc(OC)c(OC)cc2c(=O)n1CC	-25%	-13%	0%	-10%	8.9µM*
Cc1ccccc1OCC(=O)NCC(c1ccc(Cl)cc1)N1CCOCC1 (stereo unspecified)	/	/	-5%[46 µM]	/	/
O=C(Nc1cc(C(=O)N2CCCC2)ccc1N1CCCC1)c1ccccc1F	3%	?	-2%	17%	?
COCCCNC(=S)NNC(=S)Nc1ccccc1	12%[9.22 µM]	/	/	20%[10 µM]	18µM*
COc1ccc(N2CCN(c3ncnc4onc(C)c34)CC2)cc1	/	/	-10%[46 µM]	/	/
CC(=O)Nc1ccc(C2=NNC(=Nc3ccc(S(=O)(=O)N4CCOCC4)cc3)SC2)cc1	-26%[9.22 µM]	/	/	7%[10 µM]	/
Cc1cc(C)c2c(CN3CCN(Cc4ccc5c(c4)OCO5)CC3)cc(=O)oc2c1	-1%	-28%	?	-9%[0.074 µM]	13µM*
Cc1ccccc1-c1ccc2ncnc(N3CCOCC3)c2c1	/	/	?	-15%	22µM*
